Assay results as given in PubChem BioAssay (NCATS).
Records with an inconclusive call do not appear. Values without a mark were called inactive. The source made the active and inactive calls. The call rests on the fitted dose curve; in most records, active means well fitted inhibition curve with a large enough effect; inconclusive means small, poorly fitted or top-dose-only effect; inactive means no such curve, though single readings can be large or run the other way. Where a SMILES comes first, the peptide text is derived from it. The star is where a group is joined. PhAc = O=C(Cc1ccccc1)*
On the % scale 0 is the no-effect control and ±100 the full control effect; potency means the concentration at half of the fitted maximal effect.

These compounds were tested on Zika virus NS2B-NS3 protease (unlinked complex) (assay: Primary screen GU Rhodamine qHTS for Zika virus inhibitors: Unlinked NS2B-NS3 protease assay (AID 1347159; further: nearly all actives have a fitted effect of over 60% in size)). Details: Recombinant ZIKV NS2B-NS3 protease, Rhodamine110 substrate fluorescence; series mostly up to 107 µM; activity change, negative = inhibition: at the top concentration.
How it was run: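 In dose–response format, inhibition of unlinked protease (25 nM) was measured with 1.5 microM bis-peptide Rhodamine110 substrate. Aprotinin served as the intraplate control.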
In the case of `COc1ccc(CC(NC(C)=O)C(=O)O)cc1` (stereo not drawn), the Potency is reported as 31.6 µM (active).
`O=C(/C=C/c1ccc(O)cc1)O[C@H]1[C@H](OC2CCCCC2O)O[C@H](CO)[C@@H](O)[C@@H]1O` (stereo partly drawn) was tested, and the “activity change, negative = inhibition” value was -18.2% [at 57.1 µM].
With `C[C@@H]1[C@H]2[C@H](O[C@@H]3O[C@H](CO)[C@@H](O)[C@H](O)[C@H]3O)OC=C(C(=O)O)[C@H]2C[C@@H]1OC(=O)/C=C/c1ccc(O)cc1` the Potency was 31.6 µM (active).
`C[C@]12CCC[C@](C)(C(=O)O)C1[C@@H](O)[C@@H](O)C13CC(CCC12)C(CO)(O[C@@H]1O[C@H](CO)[C@@H](O)[C@H](O)[C@H]1O)C3` (stereo partly drawn) was tested, and the “activity change, negative = inhibition” value was -22.9% [at 57.1 µM].
With `Cc1ccc(C)c(NC(=O)CNS(=O)(=O)c2ccc3[nH]c(=O)oc3c2)c1` the “activity change, negative = inhibition” value was 6.43%.
For `CCOc1ccc(-c2nn3ncccc3c2-c2ccc(S(C)(=O)=O)cc2)cc1`, the “activity change, negative = inhibition” value was 52.2%.
In the case of `COC(=O)C1=CO[C@@H](O[C@@H]2O[C@H](CO)[C@@H](O)[C@H](O)[C@H]2O)[C@H]2[C@@H]1[C@H](O)[C@H](O)[C@]2(C)O`, the “activity change, negative = inhibition” value is reported as 7.24% [at 57.1 µM].
For `CC(C)(Oc1ccc(-c2nc3cc(Cl)ccc3s2)cc1)C(=O)O`, the Potency was 35.5 µM (active).
`O=C(O)c1cccc(CN2C(=O)/C(=C(\c3ccccc3)c3ccc(Cl)cc3)c3ccccc32)c1` was tested, and the Potency was 1.41 µM (active).
`O=C(C1OC1/C=C/c1ccc2c(c1)OCO2)N1CCCCC1` (stereo not drawn) was tested, and the “activity change, negative = inhibition” value was -9.42%.
In the case of `COc1ccc2c(c1)C=C1Cn3c-2c(C2CCCCC2)c2ccc(cc23)C(=O)NS(=O)(=O)N(C)CCOCCN(C)C1=O`, the Potency is reported as 2.51 µM (active).
`COC(=O)C1=C[C@@H](O)[C@@H](O)[C@H](O[C@@H]2O[C@H](CO)[C@@H](O)[C@H](O)[C@H]2OC(=O)/C=C/c2ccccc2)C1` was tested, and the “activity change, negative = inhibition” value was 16.4% [at 57.1 µM].
For `O=C(OCC(O)CO[C@@H]1O[C@H](C(=O)O)[C@@H](O)[C@H](O)[C@H]1O)c1ccccc1` (stereo partly drawn), the “activity change, negative = inhibition” value was -29.8%.
In the case of `C/C=C(\C)C1C(C)=CC2CCC(OS(=O)(=O)O)C(C)C2C1/C=C/C=C/C(=O)O` (stereo not drawn), the Potency is reported as 8.91 µM (active).
With `CCC[C@H](N[C@@H](C)C(=O)N1[C@H](C(=O)O)C[C@@H]2CCCC[C@@H]21)C(=O)O` the “activity change, negative = inhibition” value was 33%.
`CC[C@H]1OC(=O)[C@H](C)C(=O)[C@H](C)[C@@H](OC2O[C@H](C)C[C@H](N(C)C)[C@H]2O)[C@@H](C)C[C@@H](C)C(=O)/C=C/[C@]1(C)O` (stereo partly drawn) was tested, and the “activity change, negative = inhibition” value was 24.5% [at 57.1 µM].
`NC1Nc2ccccc2C1(N)CC1NC(=O)C(Cc2ccccc2)NC(=O)C(Cc2ccccc2)NC1=O` (stereo not drawn) was tested, and the “activity change, negative = inhibition” value was 18.1% [at 57.1 µM].
In the case of `O=C(O)CCc1ccc(NCc2cccc3c2CCCN3CCOc2ccccc2)cc1F`, the Potency is reported as 3.16 µM (active).
In the case of `C=C1CCC2C(C)(C)CC(O)CC2(C)C1CCC(C)CC(=O)O` (stereo not drawn), the Potency is reported as 11.2 µM (active).
With `CC1CCC2(C(=O)O)CCC3(C)C(=CCC4C5(C)CCC(O)C(C)(C(=O)O)C5CCC43C)C2C1(C)O` (stereo not drawn) the “activity change, negative = inhibition” value was -25.7% [at 57.1 µM].
`c1cc(-c2cc(C3CCNCC3)[nH]n2)ccn1` was tested, and the “activity change, negative = inhibition” value was 68.2% [at 57.1 µM].
In the case of `CC(C)CC[C@@H](O)[C@](C)(O)[C@H]1CC[C@@]2(O)C3=CC(=O)[C@@H]4C[C@@H](O)[C@@H](O)C[C@]4(C)[C@H]3CC[C@]12C`, the “activity change, negative = inhibition” value is reported as 17%.
For `OCC(O)C(c1c[nH]c2ccccc12)c1c[nH]c2ccccc12` (stereo not drawn), the Potency was 50.1 µM (active).
In the case of `C/C=C/C=C/C=C/C(=O)N(C)C(C(=O)NC(C)C(=O)N1CCCC1C(N)=O)C(C)C` (stereo not drawn), the “activity change, negative = inhibition” value is reported as -6.51% [at 57.1 µM].
`COc1cccc(Cn2ncc3c4sc(S(C)=O)cc4n(C)c3c2=O)c1` (stereo not drawn) was tested, and the “activity change, negative = inhibition” value was 19%.
`CC(=O)O[C@H]1C[C@@]2(C)[C@@H](CC[C@H]3[C@@]4(C)C=CC(=O)[C@@H](C)[C@@H]4[C@H](OC(C)=O)C(=O)[C@@]32C)/C1=C(\CCC=C(C)C)C(=O)O` was tested, and the “activity change, negative = inhibition” value was 58.6% [at 57.1 µM].
For `O=C(N[C@H](Cc1ccccc1)C(=O)O)c1sc2cc(F)ccc2c1Cl`, the Potency was 39.8 µM (active).
With `CC(C)=CCC/C(C)=C/CO[C@@H]1O[C@H](CO[C@@H]2O[C@@H](CO)[C@H](O)[C@H]2O)[C@@H](O)[C@H](O)[C@H]1O` the “activity change, negative = inhibition” value was 0.0353% [at 57.1 µM].
For `CC1(C)C[C@H]2C=C(C=O)[C@]3(C(=O)O)C[C@]3(C)[C@H]2C1`, the Potency was 22.4 µM (active).
In the case of `O=C(CC1CC(c2ccc(F)cc2F)=NO1)N1CCOCC1` (stereo not drawn), the “activity change, negative = inhibition” value is reported as 10.3%.
For `COc1cc2c(cc1O)CC(O)(CO)C(CO)C2c1ccc(OC2OC(CO)C(O)C(O)C2O)c(OC)c1` (stereo not drawn), the “activity change, negative = inhibition” value was -20.9% [at 57.1 µM].
`C[C@]1(OC(=O)/C=C/c2ccccc2)C[C@@H](O)[C@]2(O)C=CO[C@@H](O[C@@H]3O[C@H](CO)[C@@H](O)[C@H](O)[C@H]3O)[C@@H]21` was tested, and the “activity change, negative = inhibition” value was 30.6% [at 57.1 µM].
With `CCOC(=O)CNC(=O)[C@@H]1CCCN1C(=O)Cc1ccccc1` (PhAc-Pro-Gly-OEt) the “activity change, negative = inhibition” value was 4.03%.
With `CC(C)C1CCC(C(=O)N[C@@H](Cc2ccccc2)C(=O)O)CC1` (stereo partly drawn) the Potency was 31.6 µM (active).

These compounds were tested on Zika virus NS2B-NS3 protease (linked construct) (assay: Primary screen NINDS Rhodamine qHTS for Zika virus inhibitors (AID 1347160; further: nearly all actives have a fitted effect of over 55% in size)). Details: purified NS2B-NS3 protease, Rhodamine110 substrate fluorescence; series mostly up to 33.1 µM; activity change, negative = inhibition: at the top concentration.
How it was run: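 Each compound, titrated, sat 15 min with 25 nM linked protease before 1.5 microM Rhodamine110 substrate went in. Fluorescence gain over the next 15 min, in pH 8.0 Tris with Tween 20, gave Hill-fitted curves.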
`CC(C)CC(c1c(O)c(C=O)c(O)c(C=O)c1O)C1CCC(C)(O)C2CC(C(C)(C)O)CCC12C` (stereo not drawn) was tested, and the Potency was 5.01 µM (active).
`CC1(C)CC[C@]2(C(=O)O)CC[C@]3(C)C(=CCC4[C@@]5(C)CC[C@H](O[C@@H]6O[C@H](C(=O)O)[C@@H](O)[C@H](O)[C@H]6O)C(C)(C)C5CC[C@]43C)C2C1` (stereo partly drawn) was tested, and the “activity change, negative = inhibition” value was -4.44% [at 15.1 µM].
For `CC1C(O)C(O)C2C(C(=O)OCCc3ccc(O)cc3)=COC(O[C@@H]3O[C@H](CO)[C@@H](O)[C@H](O)[C@H]3O)C12` (stereo partly drawn), the Potency was 8.91 µM (active).
`CCc1nnc(NS(=O)(=O)c2ccc(NC(=S)NC(=O)/C=C/c3ccc(F)cc3)cc2)s1` was tested, and the Potency was 3.16 µM (active).
